SMILES strings stand for the structures. Records with an inconclusive call do not appear. Calls of active or inactive are those of the source. Unless noted, the call rests on the fitted dose curve; in most records, active means well fitted curve in the direction sought with a large enough effect in the repeat runs; inconclusive means weak or mixed curves; inactive means no such curve, though single readings can be large; an effect the other way counts as inactive or inconclusive.

Potency and outcome data for seven molecules are collected here from PubChem BioAssay (Tox21).

Assay [1] can be described thus: A CellTox Green Cytotoxicity Assay to monitor cytotoxicity in HEK293 cells - 32 hour (AID 1224881). Further: nearly all actives have a fitted effect of over 40% in size. The method in brief: (§1)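 Fluorescence intensity, read at 0, 8, 16, 24, 32 and 40 h of compound treatment, reflected dye binding to DNA of dead HEK293 cells; compounds (23 nL, DMSO) were added 5 h after plating cells with reagent.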
Assay [2] is described as follows: A CellTox Green Cytotoxicity Assay to monitor cytotoxicity in HepG2 cells - 0 hour (AID 1224882). Further: nearly all actives have a fitted effect of over 35% in size. The method, boiled down: (§2)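 Using 1536-well format, dye-containing HepG2 suspension was seeded, allowed 5 h at 37 C/5% CO2, dosed by pintool with compounds, positive and negative controls, and imaged for fluorescence across 40 h.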
Assay [3] in a line: A CellTox Green Cytotoxicity Assay to monitor cytotoxicity in HepG2 cells - 32 hour (AID 1224883). Further: nearly all actives have a fitted effect of over 50% in size. The method, boiled down:
as §2

Assay [4] is described as follows: A CellTox Green Cytotoxicity Assay to monitor cytotoxicity in HEK293 cells - 8 hour (AID 1224884). Further: nearly all actives have a fitted effect of over 35% in size. The method, boiled down: as §1
Assay [5] in a line: qHTS RealTime-Glo MT Cell Viability Assay in HepG2 cells - 16 hour (AID 1224885). Further: nearly all actives have a fitted effect of over 50% in size. The method, boiled down:
(§3)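 Real-time, nonlytic viability: 600 HepG2 cells/well mixed with NanoLuc enzyme plus prosubstrate; 5 h settle, compound (DMSO) added by pintool; luminescence monitored over 40 h at 37 C.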
(In general: In qHTS, concentration-response curves come from the screen itself.)

Assay [6] is described as follows: qHTS RealTime-Glo MT Cell Viability Assay in HEK293 cells - 24 hour (AID 1224886). Further: nearly all actives have a fitted effect of over 50% in size. Further: potency means the concentration at half of the fitted maximal effect. The method, boiled down:
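Cells + reagent dispensed (600 cells/well, HEK293) → 5 h at 37 C/5% CO2 → 23 nL compound in DMSO pinned → 40 h at 37 C → luminescence read at 0, 8, 16, 24, 32, 40 h.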

Assay [7] is described as follows: qHTS RealTime-Glo MT Cell Viability Assay in HEK293 cells - 8 hour (AID 1224887). Further: nearly all actives have a fitted effect of over 50% in size. Further: potency means the concentration at half of the fitted maximal effect. The method, boiled down:
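Viable HEK293 cells reduce a cell-permeant prosubstrate; the product diffuses out and is consumed by NanoLuc in the medium to give light. Compounds went in after a 5 h incubation and plates were read over the treatment course.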

The nature of assay [8]: A CellTox Green Cytotoxicity Assay to monitor cytotoxicity in HEK293 cells - 16 hour (AID 1224888). Further: nearly all actives have a fitted effect of over 35% in size. The method in brief: as §1
The nature of assay [9]: qHTS RealTime-Glo MT Cell Viability Assay in HepG2 cells - 0 hour (AID 1224889). Further: nearly all actives have a fitted effect of over 50% in size. The method in brief:
as §3

Assay [10] is described as follows: A CellTox Green Cytotoxicity Assay to monitor cytotoxicity in HepG2 cells - 8 hour (AID 1224890). Further: nearly all actives have a fitted effect of over 45% in size. The method in brief:
as §2

Assay [11] in a line: qHTS assay to identify small molecule antagonists of the estrogen receptor alpha (ER-alpha) signaling pathway using the BG1 cell line in the presence of 0.1 nM 17-beta-estradiol - cell viability counter screen (AID 1259241). Further: nearly all actives have a fitted effect of over 40% in size. The method in brief:
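Cytotoxicity counter-screen: live-cell protease activity measured by fluorescence (30 min reagent step) in the same wells. Cells were VM7Luc4E2 with endogenous ER-alpha and ERE-driven luciferase, treated 22 hr at 37C alongside 0.1 nM 17beta-estradiol final.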

Assay [12] can be described thus: qHTS assay to identify small molecule antagonists of the androgen receptor (AR) signaling pathway using the MDA cell line in the presence of 0.5 nM R1881 - cell viability counter screen (AID 1259242). Further: nearly all actives have a fitted effect of over 45% in size. The method, boiled down:
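Viability of MDA-kb2 cells was multiplexed with the luciferase AR readout; after 16 hr with compounds and R1881 at 0.5 nM final, CellTiter-Fluor fluorescence was recorded.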

The target of assay [13] is Estrogen receptor (Homo sapiens) (UniProt P03372). Nature of the assay: qHTS assay to identify small molecule antagonists of the estrogen receptor alpha (ER-alpha) signaling pathway using the BG1 cell line in the presence of 0.1 nM 17-beta-estradiol (AID 1259244). Further: nearly all actives have a fitted effect of over 50% in size. The method, boiled down: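 Estradiol at 0.1 nM (final) stimulates the endogenous ER-alpha of VM7Luc4E2 cells carrying an ERE-driven luciferase; compounds are co-incubated 22 h at 37C and luciferase output quantified by luminescence.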
Sequence of Estrogen receptor (Homo sapiens) (P03372 whole entry, looked up): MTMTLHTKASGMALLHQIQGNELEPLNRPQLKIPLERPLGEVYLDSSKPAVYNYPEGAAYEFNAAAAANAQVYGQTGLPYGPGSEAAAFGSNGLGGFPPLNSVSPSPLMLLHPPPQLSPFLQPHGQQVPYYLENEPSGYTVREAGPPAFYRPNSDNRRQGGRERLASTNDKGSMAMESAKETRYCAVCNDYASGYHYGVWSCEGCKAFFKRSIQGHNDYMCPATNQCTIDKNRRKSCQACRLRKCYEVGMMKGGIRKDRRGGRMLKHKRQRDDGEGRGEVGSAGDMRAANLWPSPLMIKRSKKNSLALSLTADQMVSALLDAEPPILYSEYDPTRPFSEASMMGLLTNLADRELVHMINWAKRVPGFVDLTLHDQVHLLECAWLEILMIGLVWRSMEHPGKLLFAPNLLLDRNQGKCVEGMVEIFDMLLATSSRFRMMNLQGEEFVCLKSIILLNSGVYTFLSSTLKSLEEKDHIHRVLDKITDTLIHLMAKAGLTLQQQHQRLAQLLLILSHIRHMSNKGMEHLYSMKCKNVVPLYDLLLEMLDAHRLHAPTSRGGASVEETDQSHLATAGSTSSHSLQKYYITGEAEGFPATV

The nature of assay [14]: qHTS assay to identify small molecule HDAC inhibitors (AID 1259364).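 Further: wild-type HCT-116 cells with endogenous class I/II HDAC activity; top concentration of the series differs between compounds; nearly all actives have a fitted effect of over 45% in size.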 The method in brief: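 Read-out: luminescence of HDAC-Glo I/II reagent, 30 min RT, reflecting class I/II deacetylase activity in whole HCT-116 cells pre-exposed 2 h to DMSO-dissolved compounds.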
The nature of assay [15]: qHTS assay to identify small molecule HDAC inhibitors - cell viability counter screen (AID 1259365). The method, boiled down:
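CellTiter-Glo luminescence (30 min, room temperature) reported viability after a 2 h compound exposure at 37 C. Cells: wild-type HCT-116, 1,500 per well, seeded the night before.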

Assay [16] can be described thus: qHTS assay to identify small molecule agonists of the sonic hedgehog signaling (Shh) pathway - cell viability counter screen (AID 1259366). Further: nearly all actives have a fitted effect of over 50% in size. The method in brief:
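Cytotoxicity counter screen: CellTiter-Fluor reagent added after 23 h compound exposure, then 1 h at 37C and fluorescence read. Cells were 3T3 Gli1-Luc, seeded 2,000 per well and dosed 4 h post-plating.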

Assay [17] can be described thus: qHTS assay to identify small molecule antagonists of the sonic hedgehog signaling (Shh) pathway - cell viability counter screen (AID 1259367). Further: nearly all actives have a fitted effect of over 55% in size. The method in brief:
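Seed 3T3 Gli1-Luc cells at 2,000 per well; incubate 4 hr; add compound in DMSO, then conditioned medium; incubate at 37C with 5% CO2; add CellTiter-Fluor after 23 hr; read fluorescence 1 hr later.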

Assay [18] is described as follows: qHTS assay to identify small molecule agonists of the sonic hedgehog signaling (Shh) pathway (AID 1259368; calls by dose curve;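 further: NIH/3T3-derived 3T3Gli1-Luc cells carrying a stable Gli1-driven firefly luciferase reporter; series mostly up to about 92 µM; nearly all actives have a fitted effect of over 15% in size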). The method in brief:
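A Gli1 transcriptional response element controlled firefly luciferase in 3T3Gli1-Luc cells. Compounds and a positive control were added 4 hr after plating, and cells were incubated a further 24 hr at 37 C before luminescence detection.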

Assay [19] can be described thus: qHTS assay to identify small molecule phospholipidosis (PLD) inducers (AID 1259344; active means well fitted curve in the direction sought with a large enough effect; an effect the other way counts as inactive or inconclusive). The method, boiled down:
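Quantitative HTS in HepG2: compound plus LipidTOX Red dye for 24 h, paraformaldehyde fixation with Hoechst 33342, widefield high-content imaging; amiodarone as positive and DMSO as negative control.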

On to `O=C(O)c1cc(I)cc(I)c1I`, for which the Potency result in assay [1], in assay [2], in assay [3], in [4], in assay [5] and in [6] was “inactive” in each case. Also, the Potency result in [7], in assay [8], in assay [10], in [11], in assay [12] and in [13] was “inactive” each time. Also, the Potency result in [14], in [15], in [16], in assay [17] and in assay [18] was “inactive” throughout. In addition, in [9], the molecule was called inactive.

In the case of `CCCC1CCCCN1` (configuration not stated), the Potency entry in [1], in assay [2], in [3], in [4], in [5] and in [6] was “inactive” in each case. For the same molecule, the Potency entry in assay [7], in assay [8], in assay [10], in [11], in [12] and in assay [14] was “inactive” throughout. For the same molecule, the Potency result in [15], in assay [16], in assay [17] and in assay [18] was “inactive” each time. The result in assay [9] and in [19] was inactive.

Consider `CC(C)(c1ccccc1)c1cc(-n2nc3ccccc3n2)c(O)c(C(C)(C)c2ccccc2)c1`, for which the Potency result in [1], in assay [2], in assay [3], in assay [4], in assay [5] and in assay [6] was “inactive” each time. In addition, the Potency entry in assay [7], in [8], in assay [10], in [11], in [12] and in [13] was “inactive” each time. Besides, the Potency result in assay [14], in assay [15], in assay [16], in assay [17] and in assay [18] was “inactive” throughout. The result in assay [9] was inactive.

Consider `CCCCC(CC)COC(=O)c1c(Br)c(Br)c(Br)c(Br)c1C(=O)OCC(CC)CCCC` (configuration not stated), for which the Potency entry in [1], in assay [2], in assay [3], in assay [4], in assay [5] and in assay [6] was “inactive” throughout. The Potency entry in assay [7], in assay [8], in assay [10], in assay [11], in assay [12] and in assay [13] was “inactive” each time. The Potency entry in [14], in [15], in assay [16], in assay [17] and in [18] was “inactive” throughout. In addition, the molecule was classed as inactive in [9].

Regarding `CCOC(=O)c1cn2nc(OP(=S)(OCC)OCC)cc2nc1C`, the Potency entry in assay [1], in assay [2], in [3], in [4], in [5] and in [8] was “inactive” in each case. In addition, the Potency result in assay [10], in assay [11], in [12], in assay [14], in assay [15] and in [16] was “inactive” throughout. For the same molecule, the Potency result in assay [17] and in assay [18] was “inactive” throughout. Also, the Potency in assay [6] and in assay [7] was 17.4 µM (active) each time.

With `CCNC(=O)NC(=O)/C(C#N)=N/OC`, the Potency result in assay [1], in assay [2], in assay [3], in assay [4], in assay [5] and in [6] was “inactive” throughout. Also, the Potency result in assay [7], in [8], in assay [10], in assay [11], in assay [12] and in assay [14] was “inactive” each time. The Potency entry in assay [15], in assay [16], in assay [17] and in [18] was “inactive” throughout. The call in assay [9] was inactive.

`Cc1ncc(C[n+]2csc(CCO)c2C)c(N)n1`: the Potency entry in assay [1], in assay [2], in assay [3], in [4], in [5] and in assay [6] was “inactive” throughout. Moreover, the Potency result in assay [7], in [8], in assay [10], in [11], in assay [12] and in assay [14] was “inactive” throughout. For the same molecule, the Potency result in [15], in assay [16], in assay [17] and in assay [18] was “inactive” in each case. Also, the molecule was classed as inactive in assay [9].
